# Data reported in PubChem BioAssay AID743195 (National Center for Advancing Translational Sciences (NCATS), 2013).
# The list shows a part of the results. Records with an inconclusive call do not appear. Calls of active or inactive are those of the source. The call rests on the fitted dose curve; in most records, active means well fitted inhibition curve with a large enough effect; inconclusive means small, poorly fitted or top-dose-only effect; inactive means no such curve, though single readings can be large or run the other way.
# Molecular target: Aldehyde dehydrogenase 1A1 (Homo sapiens) (UniProt P00352)
# Sequence (P00352 whole entry, looked up): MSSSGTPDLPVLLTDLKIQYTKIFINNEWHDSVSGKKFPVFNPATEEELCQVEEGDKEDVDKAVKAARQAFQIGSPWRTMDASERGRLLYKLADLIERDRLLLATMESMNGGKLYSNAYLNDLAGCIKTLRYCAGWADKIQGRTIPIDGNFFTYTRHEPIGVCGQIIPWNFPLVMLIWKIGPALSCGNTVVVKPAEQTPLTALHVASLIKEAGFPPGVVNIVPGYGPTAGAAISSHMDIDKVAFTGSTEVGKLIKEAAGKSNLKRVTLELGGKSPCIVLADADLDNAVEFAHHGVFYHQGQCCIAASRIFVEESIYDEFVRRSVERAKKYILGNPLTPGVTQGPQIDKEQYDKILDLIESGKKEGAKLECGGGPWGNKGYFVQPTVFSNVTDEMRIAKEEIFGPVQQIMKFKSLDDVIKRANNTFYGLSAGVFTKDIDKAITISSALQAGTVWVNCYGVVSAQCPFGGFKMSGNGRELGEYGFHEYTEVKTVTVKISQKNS
# Assay: Extended Characterization of HPGD Inhibitors: Counterscreen Against ALDH1A1
# Conditions: recombinant ALDH1A1, NADH fluorescence, propionaldehyde/NAD+
# Description: The central role of HPGD is to inactivate prostaglandins such as prostaglandin E2 (PGE2) or prostaglandin D2 (PGD2). These prostaglandins are involved in a number of processes, including inflammation, differentiation, and cellular signaling, which makes HPGD an important target for pharmacological intervention. Aldehyde dehydrogenase 1 family, member A1 (ALDH1A1) catalyzes the NAD+ dependent oxidation of a variety of endogenous and exogenous aldehydes to the corresponding carboxylic acids. The enzyme is the critical step in the metabolic activation of retinoic acid, which plays an essential role as a nuclear receptor ligand. […] ALDH1A1 shares some homology with HPGD, and it served as a suitable anti-target of HPGD to determine chemical probe selectivity. The assay system is similar to the HPGD primary screening protocol. Inhibition of ALDH1A1 activity was screened by utilizing propionaldehyde as an electron donor and NAD+ as an electron acceptor/cofactor. An increase in the fluorescence intensity due to conversion of NAD+ to NADH was used to measure the enzyme activity. NIH Chemical Genomics Center [NCGC] NIH Molecular Libraries Probe Centers Network [MLPCN] MLPCN Grant: MH084681 Assay Submitter (PI): Structural Genomics Consortium
# 3 uL of enzyme (final concentration 50 nM) or buffer were dispensed into a 1,536-well solid-bottom black plate (Greiner Bio One, Monroe, NC) followed by pin-tool transfer (23 nL) of compound (final concentration range 324 pM to 57.2 uM) and control (Bay 11-7085 (CID-5353432), final concentration range 1.31 nM to 2.86 uM). Samples were incubated (RT, protected from light) for 15 minutes followed by a 1 uL substrate addition of NAD+ and Propionaldehyde (final concentrations of 1 mM and 80 uM, respectively). Plates were centrifuged at 1,000 rpm for 15 seconds, then read in kinetic mode on a ViewLux High-throughput CCD imager (Perkin-Elmer) equipped with standard UV fluorescence optics (340 nm excitation, 450 nm emission) for 10 minutes at 5 minute intervals. Data were normalized (Read […] - Read 10 min) against no-enzyme (positive) and enzyme-containing (neutral) wells.
row,SMILES,Potency
1,Cc1cc(C)nc(NC(=S)N2CCN(c3ccc(Cl)cc3F)CC2)c1,4.82 µM (active)
2,FC(F)(F)c1cccc(N2CCN(C(=S)Nc3ccncc3)CC2)c1,27.1 µM (active)
3,Cc1cc(C)nc(NC(=S)N2CCN(c3cccc(C(F)(F)F)c3)CC2)c1,15.2 µM (active)
4,COc1cccc(NC(=S)N2CCN(c3ccc(Cl)cc3Cl)CC2)n1,1.08 µM (active)
5,COc1cccc(NC(=S)N2CCN(c3ccccc3C(F)(F)F)CC2)n1,2.15 µM (active)
6,Cc1cc(C)nc(NC(=S)N2CCN(c3cccc(C#N)c3)CC2)c1,3.83 µM (active)
7,Cc1ccc(N2CCN(C(=S)Nc3cc(C)ccn3)CC2)cc1,3.83 µM (active)
8,Cc1cc(C)nc(NC(=S)N2CCN(c3ccc(Cl)cc3C(F)(F)F)CC2)c1,7.64 µM (active)
9,Cc1cc(C)nc(NC(=S)N2CCN(c3ccc4nonc4c3)CC2)c1,12.1 µM (active)
10,COc1ccnc(NC(=S)N2CCN(c3ncc(C(F)(F)F)cc3Cl)CC2)c1,1.92 µM (active)
